Bioassay records as filed in PubChem.
This is a sample that favours compounds with a hit; in the whole collection about 3.6% have one here.
Sfp PPTase inh: blocks B. subtilis Sfp PPTase activity. Potency, µM, without a hit: largest response in the series, negative = inhibition, usual class: inhibitors. Biochemical Sfp PPTase activity, qHTS. actives 3.5% (n = 310,000). AID 1490;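 note: the enzyme is Sfp with the accession as filed and its product quenches rhodamine fluorescence; 0% = enzyme reaction without inhibitor and -100% = no enzyme wells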
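With Hepes-Na pH 7.6 buffer containing 10 mM MgCl2, Sfp (15 nM) modified BHQ-2-YbbR (12.5 uM) using rhodamine-CoA (5 uM). Two reads 30 minutes apart at 525/598 nm yielded each well's rate.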
JMJD2E inh: inhibitors of human JMJD2E histone demethylase; JMJD2E catalytic domain, FDH-coupled NADH fluorescence (FDH is formaldehyde dehydrogenase); AID 2147; Potency, µM (doses to about 57.1 µM), inactives show at the top dose activity change, negative = inhibition, actives largely listed as inhibitors; actives 1.6% (n = 230,000); active = well fitted inhibition curve with a large enough effect, not every such curve was filed as active; inconclusive = small, poorly fitted or top-dose-only effect, or another doubt; inactive = no such curve, though single readings can be large or run the other way;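 note: 0% = wells with enzyme and -100% = buffer wells without enzyme; nearly all actives have a fitted effect of over 50% in size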
IMPase Li cell: cell-permeable IMPase inhibitors with lithium potentiation; CHO-M1 cells, IP1 TR-FRET (IP-One), carbachol + lithium; Potency, µM (highest dose often 59.4 µM), for the others: at the top dose activity, negative = IMPase inhibition, usual class: inhibitors; actives 0.35% (n = 210,000);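 note: IP1 builds up when IMPase is blocked and the TR-FRET signal falls; plate controls were basal vehicle for no effect and high inhibitor control for full effect; nearly all actives have a fitted effect of over 50% in size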
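CHO-M1, 2000 cells/well, 16–30 h culture; cpd + low Li+, 30 min 37C; lysis with d2-IP1/Eu-anti-IP1 Ab, 10 min RT; TR-FRET 665/620 ratio and 620 channel; AC50 via Hill.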
NPSR antag: neuropeptide S receptor (human) antagonism, cAMP. Q6W5P4. CHO-NPSR cells, cAMP TR-FRET, antagonist mode. Potency, µM (series often up to 38.3 µM), for inactives: at the highest dose activity change, negative = inhibition, hits mostly inhibitors. actives 1% (n = 220,000). AID 1461; note: % is set by controls: 0 for no effect and ±100 for the full control effect; nearly all actives have a fitted effect of over 50% in size
KAT2A inh: blocks human GCN5L2 histone acetyltransferase. GCN5L2 HAT assay, ThioGlo1 CoA-SH fluorescence. Potency, µM (doses to about 58.9 µM), for the others: at the top dose activity change, negative = inhibition, actives largely listed as inhibitors. actives 0.21% (n = 390,000). AID 504327; note: % is set by controls: 0 for no effect and ±100 for the full control effect
Target sequence (Q92830 whole entry, looked up): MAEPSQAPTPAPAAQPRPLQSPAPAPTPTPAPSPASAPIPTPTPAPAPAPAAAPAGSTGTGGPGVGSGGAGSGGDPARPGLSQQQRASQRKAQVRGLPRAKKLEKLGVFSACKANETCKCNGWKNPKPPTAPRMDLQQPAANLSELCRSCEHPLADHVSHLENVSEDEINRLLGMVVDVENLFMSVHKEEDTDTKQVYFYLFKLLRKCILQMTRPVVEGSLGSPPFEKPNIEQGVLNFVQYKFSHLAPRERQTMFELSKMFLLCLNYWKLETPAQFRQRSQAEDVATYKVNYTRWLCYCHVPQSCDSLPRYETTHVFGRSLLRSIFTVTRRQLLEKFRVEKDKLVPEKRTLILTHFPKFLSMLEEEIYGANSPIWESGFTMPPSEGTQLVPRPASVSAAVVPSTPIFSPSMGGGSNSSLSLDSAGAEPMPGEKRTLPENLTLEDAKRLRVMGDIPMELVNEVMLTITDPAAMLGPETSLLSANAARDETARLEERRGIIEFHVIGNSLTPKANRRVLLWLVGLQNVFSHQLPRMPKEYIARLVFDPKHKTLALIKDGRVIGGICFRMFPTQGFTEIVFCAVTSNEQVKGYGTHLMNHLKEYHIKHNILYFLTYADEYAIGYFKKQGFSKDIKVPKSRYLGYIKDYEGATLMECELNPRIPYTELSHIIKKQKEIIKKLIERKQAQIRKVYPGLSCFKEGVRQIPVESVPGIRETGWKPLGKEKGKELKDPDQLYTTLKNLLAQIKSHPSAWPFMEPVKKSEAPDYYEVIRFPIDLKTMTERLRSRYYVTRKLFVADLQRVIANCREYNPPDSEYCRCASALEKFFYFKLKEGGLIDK
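Preincubate 20nM GCN5L2 with compound 15 min, RT → add 50uM ThioGlo1 + 75uM H3(1-25) + 70uM acetyl-CoA → read fluorescence 0 and 20 min. Primary qHTS; fluorescent artifacts likely.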
Epigenetic reg: epigenetic control regulation, reporter derepression. murine LDR cells, GFP reporter derepression, 30 h. Potency, µM (top dose mostly 53.9 µM), for the others: top-dose GFP activation, usual class: activators. actives 0.2% (n = 280,000). AID 1865; note: % of control where 0% means no effect; nearly all actives have a fitted effect of over 60% in size
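Readout is the number of GFP-expressing murine LDR cells, counted by cytometry following washing. Cells were treated with compound for 30 h at 37 C; the stably integrated CMV-GFP locus is normally silent.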
Numbers without * were called inactive; ! = not confirmed by another sample; [ ] = another dose, or the depositor's remark. Unless noted, calls come from the whole dose curve; as a rule, active = well fitted curve in the direction sought with a large enough effect; inconclusive = small, poorly fitted or top-dose-only effect, or another doubt; inactive = no such curve, though single readings can be large; an effect the other way counts as inactive or inconclusive. Potency is the fitted concentration of half-maximal effect.

`CC(C)CNC(=O)C(=O)NNC(=O)c1ccco1` gave Sfp PPTase inh 4.0%, JMJD2E inh -1.9%, IMPase Li cell 4.3%, NPSR antag -6.9%, KAT2A inh -4.5% and Epigenetic reg -0.6%.
Screening Cc1nc2scc(-c3ccco3)c2c(=O)n1/N=C/N(C)C returned Sfp PPTase inh 12.6µM*, JMJD2E inh -4.0%, IMPase Li cell 9.6%[38.3 µM], NPSR antag -3.0%[46.1 µM], KAT2A inh 3.1% and Epigenetic reg 2.0%.
For CC(C)c1ccc(C2CC(=O)c3cnc(N4CCc5ccccc5C4)nc3C2)cc1 (stereo unspecified) the results were Sfp PPTase inh 6.2%, JMJD2E inh 10.9%, IMPase Li cell 11.7%[38.3 µM], NPSR antag 1.8%[46.1 µM], KAT2A inh -3.2% and Epigenetic reg 1.1%.
For Cc1cc2sc(C)[n+](CCCOS(=O)(=O)O)c2cc1C the results were IMPase Li cell 2.0%.
For Cc1ccc(C)n1-n1cnc2scc(-c3cccs3)c2c1=O the results were Sfp PPTase inh -7.3%, JMJD2E inh -5.0%, IMPase Li cell 25.3%[38.3 µM], NPSR antag -10.1%[46.1 µM], KAT2A inh -6.8% and Epigenetic reg 0.0%.
For Cc1nc2sc(-c3ccccc3)cc2c(=O)n1N the results were Sfp PPTase inh 10.3%, JMJD2E inh inconclusive, NPSR antag -17.4%, KAT2A inh -1.5% and Epigenetic reg 0.0%.
Cc1c(Cc2ccccc2)c(=O)n2c([nH]c3ccccc32)c1C#N was read as Sfp PPTase inh 79.4µM*, JMJD2E inh inconclusive, NPSR antag inconclusive, KAT2A inh -7.8% and Epigenetic reg 6.4%.
`O=C(c1ccc(F)cc1)N1CCCCC(S(=O)(=O)c2ccccc2)C1=O` (stereo unspecified) gave Sfp PPTase inh 79.4µM*, JMJD2E inh 3.5%, IMPase Li cell -1.7%, NPSR antag 4.2%, KAT2A inh 1.8% and Epigenetic reg 3.3%.
`Cc1cccc(N(Cc2cc3ccccc3[nH]c2=O)C(=O)c2ccco2)c1C` gave Sfp PPTase inh 79.4µM*, JMJD2E inh -5.5%, IMPase Li cell 10.9%[38.3 µM], NPSR antag inconclusive, KAT2A inh -3.6% and Epigenetic reg 0.3%.
`Cc1ccc(-n2c(-c3ccncc3)n[nH]c2=S)cc1C` gave Sfp PPTase inh 44.7µM*, JMJD2E inh 3.1%, IMPase Li cell -7.5%, NPSR antag -19.5%, KAT2A inh 3.0% and Epigenetic reg -4.5%.
CO/N=C/c1ccc(Oc2ccc([N+](=O)[O-])cc2[N+](=O)[O-])c(OC)c1 was read as Sfp PPTase inh inconclusive, JMJD2E inh -3.5%, IMPase Li cell 11.9%, NPSR antag 0.5%, KAT2A inh -6.1% and Epigenetic reg -1.0%.
Cc1ccc(-n2c(-c3ccncc3)n[nH]c2=S)cc1 was read as Sfp PPTase inh -6.4%, JMJD2E inh 0.0%, IMPase Li cell 0.5%, NPSR antag -8.0%, KAT2A inh -3.2% and Epigenetic reg 0.1%.
For O=C(/C=C/c1ccco1)NCC1(c2ccccc2)CCCC1 the results were Sfp PPTase inh -29.1%, JMJD2E inh 2.3%, IMPase Li cell 10.1%, NPSR antag -16.2%, KAT2A inh -7.0% and Epigenetic reg -3.0%.
Screening Cc1nnc(SCC2=C(C(=O)O)N3C(=O)C(NC(=O)Cn4nc(C(F)F)cc4C)C3SC2)s1 (stereo unspecified) returned Sfp PPTase inh 79.4µM*, JMJD2E inh -8.0%, IMPase Li cell 11.4%, NPSR antag 5.2%, KAT2A inh -8.5% and Epigenetic reg -2.2%.
For Nc1ccccc1SCc1csc(-c2ccc(Cl)cc2)n1 the results were Sfp PPTase inh 14.1µM*, JMJD2E inh -10.0%, IMPase Li cell -9.5%, NPSR antag 19.6%, KAT2A inh 3.2% and Epigenetic reg 0.5%.
Screening Cc1c2ccccc2c(C)c2c1ccc1ccccc12 returned IMPase Li cell -16.3% and KAT2A inh 2.1%.
For Oc1ccc(/C=N/n2c(C3CCCCC3)n[nH]c2=S)c(O)c1 the results were Sfp PPTase inh 0.178µM* and KAT2A inh -4.4%.
Cc1ccc(Sc2ccc(C(=O)N(C)C)cc2[N+](=O)[O-])cc1 was read as Sfp PPTase inh -5.4%, JMJD2E inh -3.7%, IMPase Li cell 14.2%, NPSR antag -5.6%, KAT2A inh 4.0% and Epigenetic reg -0.7%[10.1 µM].
Screening CCCCn1c(SCC(=O)NCc2ccco2)nc2c(sc3ccccc32)c1=O returned Sfp PPTase inh inconclusive, JMJD2E inh 7.08µM*, IMPase Li cell 5.7%[38.3 µM], NPSR antag inconclusive, KAT2A inh -4.3% and Epigenetic reg 1.8%.
Screening Clc1ccccc1-c1nccc(-n2ccnc2)n1 returned Sfp PPTase inh -27.3%, JMJD2E inh -5.7%, IMPase Li cell 7.2%, KAT2A inh -28.9% and Epigenetic reg 2.5%.
For O=C(CNC(=O)c1ccccc1Br)N/N=C/c1ccccc1O the results were Sfp PPTase inh 19.7%, JMJD2E inh 25.1µM*, IMPase Li cell -0.3%, NPSR antag -0.6%, KAT2A inh -3.0% and Epigenetic reg -2.9%.
Screening COc1cc(O)c(NC(C)=O)c2nonc12 returned Sfp PPTase inh 35.5µM*, JMJD2E inh inconclusive, IMPase Li cell 31.0%[38.3 µM], NPSR antag -16.4%[46.1 µM], KAT2A inh -8.4% and Epigenetic reg 0.0%.
For CC(C)Sc1nc(SCC(=O)O)c2c3c(sc2n1)COC(C)(C)C3 the results were Sfp PPTase inh 12.5%, JMJD2E inh inconclusive, NPSR antag 48.7%, KAT2A inh -11.5% and Epigenetic reg 2.1%.
Screening COc1ccc2c(c1)c1c(c(=O)n(-c3ccc(F)c(Cl)c3)c(=O)n1CC(N)=O)n2C returned KAT2A inh -8.0% and Epigenetic reg -1.5%.
`Cc1c(NC(=O)c2c(N)sc3c2CCCC3)c(=O)n(-c2ccccc2)n1C` gave Sfp PPTase inh 28.2µM*, JMJD2E inh -26.1%, IMPase Li cell -0.6%, NPSR antag -13.3%, KAT2A inh -16.1% and Epigenetic reg -0.2%.
Cc1ccc(C(=O)Oc2oc(-c3ccco3)nc2C=Nc2ccc(Cl)cc2)cc1 was read as Sfp PPTase inh inconclusive, JMJD2E inh -3.8%, IMPase Li cell 40.3%[38.3 µM], NPSR antag -28.9%[46.1 µM], KAT2A inh -8.1% and Epigenetic reg 0.4%.
Screening CN1CCN(c2oc(COc3ccc(-c4ccccc4)cc3)nc2C#N)CC1 returned Sfp PPTase inh 31.6µM*, JMJD2E inh -15.5%, IMPase Li cell 5.0%[38.3 µM], NPSR antag 0.3%[46.1 µM], KAT2A inh -2.2% and Epigenetic reg -2.1%.
Screening COc1ccc(OC)c(CNC(=O)C2CCCCN2S(=O)(=O)c2ccc(F)cc2)c1 (stereo unspecified) returned KAT2A inh -7.9% and Epigenetic reg -1.8%.
